D1 PAM – human D1 dopamine receptor positive modulation; potentiation, % at 10 µM; 0.036% of 360,000 active; P21728; HEK293 TREx D1 cells, calcium flux, dopamine EC20 potentiation; in the data active means potentiation above about 30%; further: 0% is about no effect
TRHR PAM – allosteric enhancers of human TRH receptor | TRHR cells, fluo-8 calcium fluorescence, EC20 TRH enhancement | enhancement, % at 2 µM | 0.66% of 360,000 active | P34981; in the data active means enhancement above about 30%; further: 0% is about no effect
Target sequence (P34981 whole entry, looked up): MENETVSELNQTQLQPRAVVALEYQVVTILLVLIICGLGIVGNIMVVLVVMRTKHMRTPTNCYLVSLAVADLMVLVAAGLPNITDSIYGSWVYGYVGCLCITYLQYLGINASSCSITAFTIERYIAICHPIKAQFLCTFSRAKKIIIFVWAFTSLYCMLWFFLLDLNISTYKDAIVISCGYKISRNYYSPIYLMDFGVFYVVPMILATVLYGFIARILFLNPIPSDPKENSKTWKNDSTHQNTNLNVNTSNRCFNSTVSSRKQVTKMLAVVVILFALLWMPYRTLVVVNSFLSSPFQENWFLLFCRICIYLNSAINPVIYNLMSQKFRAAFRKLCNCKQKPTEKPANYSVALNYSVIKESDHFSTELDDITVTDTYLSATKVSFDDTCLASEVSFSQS
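TRHR-expressing cells loaded with fluo-8 calcium dye were read kinetically (ex 480/em 530) during compound addition, then stimulated with an EC20 of TRH (10 nM final). Enhancement of the Gq-mediated intracellular calcium response was scored.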
USP1 inh – inhibitors of human USP1/UAF1 deubiquitinase. O94782. recombinant USP1/UAF1, Ub-Rhodamine cleavage fluorescence. Potency, µM (titrated, usually from 57.1 µM), inactives show top-dose activity change, negative = inhibition, usual class: inhibitors. 0.23% of 390,000 active. AID 743255; active means well fitted inhibition curve with a large enough effect; inconclusive means small, poorly fitted or top-dose-only effect; inactive means no such curve, though single readings can be large or run the other way; further: potency means the concentration at half of the fitted maximal effect; on the % scale 0 is the no-effect control and ±100 the full control effect; nearly all actives have a fitted effect of over 60% in size
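1 nM enzyme complex + cpd, 15 min RT; start with Ub-Rho 150nM final; kinetic fluorescence ex 480/em 540, 6 reads q60 s. Buffer 50mM HEPES pH 7.8, 0.5mM EDTA, 0.1 mg/ml BSA, 1mM TCEP, 0.01% Tween-20.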
TRHR ag – TRH receptor (human) agonism. P34981. TRHR cells, calcium flux fluo-8, FDSS agonist mode. activation, % at 2 µM. 0.18% of 360,000 active; further: 0% is about no effect
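In this calcium-flux screen, cells bearing human TRHR are dye-loaded with fluo-8, baselined for 10 cycles, then exposed to library compounds; positive kinetic calcium responses during the agonist phase mark hits, with TRH as control.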
D1 antagonist – human D1 dopamine receptor antagonism; HEK293 TREx D1 cells, calcium flux, dopamine EC80; active compounds read low; P21728; 3.2% of 360,000 active; activity change, negative = inhibition, % at 10 µM; in the data active means activity change below about -30%; further: on the % scale 0 is the no-effect control and ±100 the full control effect
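Tetracycline-induced HEK293 Trex D1 cells, force-coupled to calcium, dye-loaded; compounds added and read 180 s, then EC80 dopamine added and calcium flux tracked kinetically another 180 s.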
D1 ag – agonists of human D1 dopamine receptor; HEK293 T-REx D1 cells, calcium flux, agonist mode; activation, % at 2 µM; 1% of 360,000 active; further: 0% is about no effect
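Inducible HEK293 T-REx D1 cells, force-coupled to calcium signalling, were plated at 4000 cells/well with tetracycline and held overnight at 30 C. After no-wash calcium dye loading, compound-evoked calcium rise over 180 s flagged agonists.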
* marks the source's active call; other numbers are inactive results; u = inconclusive; x = no result shown; ! = repeats disagree. Most compounds without a hit are left out; they make up all but 4.4% or so of the library. Unless noted, no stated cut-off is given here; in the data, active means activation above about 30%; inactive means the rest.

SMILES | D1 PAM | TRHR PAM | USP1 inh | TRHR ag | D1 antagonist | D1 ag
Cc1ccc(C2CCN(C(=O)Nc3ccc(C)c(C)c3)C2)cc1 (configuration not stated) | -3 | 5 | -5% | -1 | -21 | 2
CC1Cc2cc(S(=O)(=O)CCC(=O)N3CCN(c4ccccc4)CC3)ccc2N1C(=O)C1CC1 (configuration not stated) | -11 | -2 | -19% | 0 | -31* | 7
CCCCN(C)C(=O)c1ccc2c(c1)N(Cc1ccc(F)cc1)C(=O)c1ccccc1S2(=O)=O | -1 | 18 | -8% | 0 | 0 | 0
CCCN1C[C@H](CSC)C[C@@H]2c3cccc4[nH]cc(c34)C[C@H]21 | -6 | -7 | -19% | 1 | -88* | 51*
O=C(NCc1ccc(Cl)cc1)c1cccc(NC(=O)c2ccccc2)c1 | -5 | -9 | -16% | 0 | -34* | 3
COc1ccccc1NC(=O)c1cc2c(=O)n(Cc3cccs3)ccc2nc1C | -4 | 13 | -7% | -1 | -40* | 0
CCCNC(=O)C1CCN(S(=O)(=O)c2ccc3c(c2)CCCN3C(C)=O)CC1 | -6 | -2 | -8% | 0 | 1 | 1
Cc1c(C)n(Cc2ccccc2)c2ccc(C(=O)NCCc3ccccc3Cl)cc12 | -5 | -1 | u | 0 | -6 | 2
CN1C(=O)c2cccc3c(S(=O)(=O)Nc4ccccn4)ccc1c23 | -3 | 0 | -22% | 0 | -1 | 1
CCc1nn(CC(=O)N2CCC(C)CC2)c(=O)c2cccn12 | 1 | 6 | -9% | 1 | 3 | 0
O=C(c1ccc(S(=O)(=O)Nc2cccc(C(F)(F)F)c2)cc1)N1CCOCC1 | 2 | -1 | -21% | 0 | -6 | 3
C=CCOC(=O)C1=C[C@@H](c2coc3ccccc3c2=O)C[C@@H](OCc2ccc(CO)cc2)O1 | -1 | 2 | -12% | 0 | -49* | -2
CC1=C(C(=O)Nc2cccnc2)C(c2cccc(F)c2)n2nc(SCc3ccccc3F)nc2N1 (configuration not stated) | 2 | -4 | -9% | 0 | 2 | 0
CCOc1ccc(S(=O)(=O)NCCC2=CCCCC2)c2ccccc12 | -5 | 0 | -20% | 3 | -36* | 19
Cc1ccc(S(=O)(=O)c2c(Nc3ccccc3)sc(C(=O)c3ccc4c(c3)OCO4)c2N)cc1 | -1 | 3 | -23% | 3 | 2 | 64*
CN(C)CCNc1oc(COc2ccc(-c3ccccc3)cc2)nc1C#N | -3 | 9 | -11% | 3 | -8 | 40*
Cc1ccc(CCNC(=O)CCCn2c(=O)c3cccn3c3ccc(F)cc32)cc1 | -1 | -6 | u | 0 | 3 | 1
O=C(Nc1nc(-c2ccccc2Cl)cs1)c1cccnc1 | -4 | -4 | -3% | -1 | -41* | 4
N#Cc1c(NC(=O)c2ccccc2Cl)n(Cc2ccccc2)c2nc3ccccc3nc12 | -4 | -8 | 25µM* | 4 | -16 | 14
O=C(N/N=C/c1c[nH]c2ccc(Br)cc12)c1ccccn1 | -4 | -3 | 4% | 0 | -47* | -1
N=c1n(N)c2ccccc2n1CC(=O)c1ccc(Br)cc1 | 3 | 33* | u | -1 | -18 | 0
Nc1cnccc1C(=O)O | 6 | -6 | u | 6 | -3 | 32*
Cc1ccc2c(c1)cc(C(=O)NCc1ccccc1C)n2C | 0 | 0 | -26% | 0 | 10 | -3
COc1cc(C(=O)NC(=S)NNC(=O)c2ccc3c(c2)OCO3)cc(OC)c1OC | 8 | 3 | -13% | 1 | -21 | 4
COc1ccc(NC(=O)CSC2=Nc3ccccc3C3=NC(Cc4ccccc4)C(=O)N23)cc1 (configuration not stated) | 2 | 7 | -26% | 0 | -6 | 11
SMILES | D1 PAM | TRHR PAM | USP1 inh | TRHR ag | D1 antagonist | D1 ag
CC(=O)c1ccc(NC(=O)C2CCC(CNS(=O)(=O)c3cccs3)CC2)cc1 (configuration not stated) | -3 | -4 | -27% | 0 | -20 | 13
CCN1CCN(CCCNC(=O)Cn2c(-c3cccs3)cc3cc(F)ccc32)CC1 | 4 | 6 | -3% | -1 | -6 | 36*
CCOCCCNC(=O)Cn1cc2c(n1)-c1c(oc(C(=O)N3CCCC3)c1C)CC2 | -4 | 27 | u | 0 | -32* | 4
COc1ccc(C)cc1NC(=O)c1oc2ccc(S(=O)(=O)N3CCC4(CC3)OCCO4)cc2c1C | -2 | -2 | 16% | 1 | 7 | 0
COc1ccc(C(=O)N2CC3(C)CC2CC(C)(C)C3)cc1 (configuration not stated) | -6 | -3 | -8% | 0 | -32* | 1
COc1ccc(S(=O)(=O)N(CC(=O)NCCSc2ccc(C)cc2)c2ccc(C)cc2)cc1 | 2 | 4 | -27% | 3 | -19 | 56*
Cn1c(Oc2ccc(F)cc2)c(C=O)c2ccccc21 | -2 | -2 | -20% | 3 | 7 | 2
CCSc1nnc(N2C(=O)C(O)=C(C(=O)c3ccco3)C2c2cccc(OC)c2)s1 (configuration not stated) | -5 | -1 | -2% | 12 | 0 | 77*
C=CCn1c(SC(C)CC)nc(O)cc1=O (configuration not stated) | 6 | -2 | -6% | 9 | -29 | 140*
CC(C)CNc1nc(Oc2ccc(=O)n(C)n2)nc(N2CCOCC2)n1 | -12 | -6 | -9% | -1 | -43* | 3
O=C(CCc1ccccc1)N1CCc2c([nH]c3ccccc23)C1c1ccc(F)cc1 (configuration not stated) | -4 | 1 | -7% | 0 | -7 | 1
COc1cc(Cl)c(C)cc1NC(=O)CSc1nc2c(c(=O)[nH]1)CCCC2 | 6 | -1 | -2% | 0 | 9 | 0
CS(=O)(=O)N1CCC(C(=O)Nc2cccc([N+](=O)[O-])c2)CC1 | -1 | -3 | -6% | 0 | x | 1
CC(=O)c1ccc(N2CCN(S(=O)(=O)c3ccc4c5c3CC(=O)N5CC(C)S4)CC2)cc1 (configuration not stated) | -13 | -6 | u | 0 | -57* | 7
CCC(COC)Oc1cc(NCc2ccccc2)c2ncn(C(C)C)c2c1 (configuration not stated) | 0 | -1 | 13µM* | 0 | x | -1
COc1ccc(C2=Nn3c(nnc3-c3ccccc3OC)SC2)cc1 | 15 | -1 | x | -1 | -27 | 2
CC1CCCCN1CCCNC(=O)c1ccc2c(c1)sc1nc(-c3ccc(F)cc3)cn12 (configuration not stated) | 1 | -3 | u | 0 | -13 | -1
COc1ccc(-c2cc3ccc(O)cc3oc2=O)cc1OC | -5 | 31* | -32% | -1 | 7 | 17
CCOc1ccc(Nc2cc(C)nc3ccc(C)cc23)cc1 | x | x | -4% | x | x | x

Source: PubChem BioAssay
